Screening data: PubChem, several laboratories
This is a sample that favours compounds with a hit; in the whole collection about 2% have one here.
FAS TE block: FAS thioesterase domain inhibitors, primary screen, biochemical, fluorescence intensity, uHTS; Fatty acid synthase (Homo sapiens), P49327; recombinant FAS-TE, OMFH fluorogenic substrate, fluorescence endpoint; inhibition, % at 15 µM; 360,000 compounds, 0.67% hits; AID 602261, 2012;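 active means compounds whose normalised, plate-corrected inhibition of enzyme fluorescence in the single-dose primary screen is 50% or more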
ADAM10 inh: human ADAM10 inhibitors, primary screen, biochemical, QFRET, HTS; 370,000 compounds, 0.62% hits; inhibition, % at 7 µM; recombinant ADAM10, EDANS/DABCYL FRET peptide cleavage, 3 h; Disintegrin and metalloproteinase domain-containing protein 10 (Homo sapiens), O14672;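 active means inhibition above a per-campaign cutoff equal to the mean of compounds falling between control-based bounds plus 3 SD, cut at about 20% in these data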
Target sequence (O14672 214-748 limits assumed): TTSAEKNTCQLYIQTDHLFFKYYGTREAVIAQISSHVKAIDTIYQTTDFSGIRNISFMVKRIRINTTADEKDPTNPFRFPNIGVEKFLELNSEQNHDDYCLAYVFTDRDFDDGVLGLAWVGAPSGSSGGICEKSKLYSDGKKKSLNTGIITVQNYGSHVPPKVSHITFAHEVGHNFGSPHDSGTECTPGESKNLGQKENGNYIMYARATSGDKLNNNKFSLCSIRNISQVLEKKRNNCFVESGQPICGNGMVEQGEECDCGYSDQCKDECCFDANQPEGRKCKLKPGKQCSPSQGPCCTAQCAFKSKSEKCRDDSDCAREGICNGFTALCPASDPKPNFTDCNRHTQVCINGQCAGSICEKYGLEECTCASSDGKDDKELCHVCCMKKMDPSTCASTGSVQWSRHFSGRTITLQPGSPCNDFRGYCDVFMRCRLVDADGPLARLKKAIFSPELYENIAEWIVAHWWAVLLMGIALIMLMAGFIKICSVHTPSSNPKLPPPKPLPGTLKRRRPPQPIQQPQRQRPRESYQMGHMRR
NPR1 activator: GC-A stimulated cGMP production enhancers – HEK293 GC-A cells, cGMP TR-FRET, EC30 ANP, primary screen | Atrial natriuretic peptide receptor 1 (Homo sapiens), P16066 | activation, % at 10 µM | 370,000 compounds, 0.14% hits | 0% at EC30 ANP, 100% saturating ANP; in the data active means activation above about 40%
ADAM17 inh: ADAM17 inhibitors, primary screen, biochemical, QFRET | AID 720648, 2013 | Disintegrin and metalloproteinase domain-containing protein 17 (Homo sapiens), P78536 | recombinant ADAM17, EDANS/DABCYL FRET peptide cleavage | inhibition, % at 6.95 µM | 370,000 compounds, 0.83% hits;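 active means inhibition above the mean of compounds lying between control limits plus 3 SD, set per campaign, cut at about 8.5% in these data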
NPR2 activator: human GC-B receptor activators, primary screen, HEK293 GC-B cells, cGMP TR-FRET, EC30 CNP | 0% at EC30 CNP, 100% saturating CNP | Atrial natriuretic peptide receptor 2 (Homo sapiens), P20594 | activation, % at 10 µM | AID 1920062, 2024 | 370,000 compounds, 0.11% hits;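 active means activation at 10 µM reaching about 35% in either raw or pattern-adjusted values, limit read from the data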
FAS-TE conf: FAS thioesterase domain inhibitors, confirmation, biochemical, fluorescence intensity, single concentration; shares compounds with FAS TE block; recombinant FAS-TE, OMFH fluorogenic substrate; inhibition, % at 15 µM; 2,300 compounds, 45% hits;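 active means compounds inhibiting the enzyme by at least 50% at 15 µM in any one of the replicates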
Large screens that a line does not name were inactive (follow-up assays come after a bar, where shown).

CC(C)(C)N1C(=O)[C@H]2[C@@H](c3ccc(Br)cc3)N3C(=O)N(c4ccc(Br)cc4)C(=O)[C@@]3(Cc3ccccc3)[C@H]2C1=O	FAS TE block 91 (no result: ADAM10 inh, NPR1 activator, ADAM17 inh, NPR2 activator) | FAS-TE conf 51
Cc1ccc(Cn2c(=O)n(Cc3ccc(C(=O)NCC4COC4)cc3)c(=O)c3ccccc32)cc1	none (no result: FAS TE block)
COC[C@@H]1CCCN1c1cccc2c1S(=O)(=O)N(C1CC1)CC[C@@H](C)O2	none (no result: FAS TE block)
CC(C)(CNC(=O)c1ccc([N+](=O)[O-])c(Cl)c1)CNC(=O)c1ccc([N+](=O)[O-])c(Cl)c1	FAS TE block 56 | FAS-TE conf 63
CCn1cc(C(=O)NCc2ccco2)c(=O)c2cc(S(=O)(=O)N3CCC(C)CC3)ccc21	FAS TE block 74 | FAS-TE conf 84
COc1ccc(C(C(=O)N(C)C2CCCC2)N(Cc2ccc(F)cc2)C(=O)c2csc(-c3ccccc3)n2)cc1OC (centres undefined)	none (no result: FAS TE block)
Cc1ccc([N+](=O)[O-])cc1S(=O)(=O)NCC1COc2ccccc2O1 (centres undefined)	FAS TE block 66 | FAS-TE conf 60
C=CCN=C1NC(c2ccccc2)C(C(=O)OC)=C(C)N1Cc1cccc(C(F)(F)F)c1 (centres undefined)	none (no result: FAS TE block)
CCN(C(=O)[C@@H](C)[C@@H](O)c1ccc2ccccc2c1)c1ccccc1	none (no result: FAS TE block)
O=C(Nc1cccc(Cl)c1)c1ccc(OC(=S)N2CCOCC2)cc1	none
COC(=O)[C@@]12CCCCC3=C1N(CCC3)C(=O)[C@H]2CC(=O)NCCCN1CCCC1=O	none (no result: FAS TE block)
COc1ccc(S[C@]2(C(=O)N3CCCC3)CC(=O)N(c3ccc4c(ccn4C)c3)[C@@H]2c2ccc(OC)cc2)cc1	none (no result: FAS TE block)
CC(C)(C)c1ccc(C(=O)N/C(=C\c2cccc([N+](=O)[O-])c2)C(=O)Nc2cccc(C(=O)O)c2)cc1	FAS TE block 83 | FAS-TE conf 88
O=C1[C@H]2[C@@H](c3ccc(F)cc3)N3C(=O)N(c4cccc(Br)c4)C(=O)[C@@]3(Cc3ccccc3)[C@H]2C(=O)N1C1CCCCC1	FAS TE block 80 | FAS-TE conf inactive
NC(=O)CSc1nnc(NC(=O)C2CC(=O)N(c3ccc(F)cc3)C2)s1 (centres undefined)	none
Cc1cccc(N2C(=O)N3[C@H](c4ccc(Br)cc4)[C@@H]4C(=O)N(C(C)(C)C)C(=O)[C@@H]4[C@]3(Cc3ccc(Cl)cc3)C2=O)c1	FAS TE block 89 | FAS-TE conf inactive
Cc1nn(-c2ccccc2)c(N2CCCC2)c1/C=N/NC(=O)c1ccccc1O	none
O=C(Cn1cc([N+](=O)[O-])ccc1=O)NCC1COc2ccccc2O1 (centres undefined)	FAS TE block 52 | FAS-TE conf 55
O=[N+]([O-])c1cc(-c2nnc(Nc3ccc(O)cc3)c3ccccc23)ccc1N1CCOCC1	none
COc1ccc(C(=O)OCCCN(C)C2CN(Cc3cn(Cc4ccc([N+](=O)[O-])cc4)nn3)S(=O)(=O)C2)cc1OC (centres undefined)	none (no result: FAS TE block)
Cc1nc2cc(C(=O)N3CCN(C(=O)C(C)(C)C)CC3)ccc2n1C1CCCC1	none (no result: FAS TE block)
O=C(Nc1ccc2c(c1)OCO2)N1CCC(c2nc3ccc(Cl)cc3[nH]2)CC1	none (no result: FAS TE block)
N#Cc1ccc(-c2cccnc2)nc1SCc1ccc(Cl)cc1Cl	FAS TE block 55, NPR2 activator 42 | FAS-TE conf inactive
C=CCn1c(SCc2cc([N+](=O)[O-])cc3c2OCOC3)nc2cc(C(=O)O)ccc2c1=O	FAS TE block 83 | FAS-TE conf 77
Cc1ccc(C2NC(c3ccc(C)cc3)C([N+](=O)[O-])C(C)(C)C2[N+](=O)[O-])cc1 (centres undefined)	FAS TE block 60 | FAS-TE conf inactive
CN(C)CCCNC(=O)C[C@H]1C[C@H](C(=O)N2CCOCC2)[C@@]2(CCC3CCCC3)c3[nH]c4cc(-c5ccco5)ccc4c3CCN2C1=O	FAS TE block 70 | FAS-TE conf 78
CC(=O)NS(=O)(=O)c1ccc(NC(=O)c2cccc(S(=O)(=O)N3CCc4ccccc43)c2)cc1	none
COc1ccc(Cn2cc(CN3[C@@H](C)COc4cc(Br)ccc4S3(=O)=O)nn2)cc1	none (no result: FAS TE block)
